The list is not random: actives were taken first. Their share in the collection is about 7.4%.
Rab9 promoter act = activates the Rab9 promoter | Potency, µM (top dose mostly 9.22 µM), without a hit: at the top dose activation, negative = inhibition, usual class: activators | AID 485297 | Huh7 Rab9 promoter-luciferase reporter, luminescence, 24 h | actives 2.8% (n = 320,000); also: % of control where 0% means no effect; nearly all actives have a fitted effect of over 60% in size
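Cell-based reporter: Huh7 stable for Rab9 promoter-driven luciferase, plated in reduced-serum medium with 10% FBS at 1500 cells/well, compound-treated 24 h at 37 °C, luminescence read after 10 min reagent.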
SMN2 splice up = SMN2 splice variant enhancement | HEK293 SMN2-luciferase splicing reporter, luminescence, 30-36 h | Potency, µM (doses to about 46.1 µM), for inactives: at the top dose activity change, positive = activation, actives largely listed as activators | actives 2.8% (n = 210,000); also: % of control where 0% means no effect; nearly all actives have a fitted effect of over 55% in size
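qHTS luciferase splicing reporter: luminescence rises when SMN2 exon 7 is included in transfected HEK293 cells. Compound exposure lasted 30-36 h at 37C, with 4.5 mM final sodium butyrate as control, followed by a ONE-Glo read.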
FLuc modulator = inhibits or activates purified firefly luciferase, miR-21 counter-screen. P08659. purified FLuc, Km substrates, luminescence inhibition. Potency, µM (series often up to 57.5 µM), without a hit: top-dose activity change, negative = inhibition, hits mostly inhibitors. actives 6.9% (n = 360,000). AID 588342;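 also: plate controls were vehicle for no effect and reference inhibitor for full effect; nearly all actives have a fitted effect of over 55% in size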
Target sequence (P08659 whole entry, looked up): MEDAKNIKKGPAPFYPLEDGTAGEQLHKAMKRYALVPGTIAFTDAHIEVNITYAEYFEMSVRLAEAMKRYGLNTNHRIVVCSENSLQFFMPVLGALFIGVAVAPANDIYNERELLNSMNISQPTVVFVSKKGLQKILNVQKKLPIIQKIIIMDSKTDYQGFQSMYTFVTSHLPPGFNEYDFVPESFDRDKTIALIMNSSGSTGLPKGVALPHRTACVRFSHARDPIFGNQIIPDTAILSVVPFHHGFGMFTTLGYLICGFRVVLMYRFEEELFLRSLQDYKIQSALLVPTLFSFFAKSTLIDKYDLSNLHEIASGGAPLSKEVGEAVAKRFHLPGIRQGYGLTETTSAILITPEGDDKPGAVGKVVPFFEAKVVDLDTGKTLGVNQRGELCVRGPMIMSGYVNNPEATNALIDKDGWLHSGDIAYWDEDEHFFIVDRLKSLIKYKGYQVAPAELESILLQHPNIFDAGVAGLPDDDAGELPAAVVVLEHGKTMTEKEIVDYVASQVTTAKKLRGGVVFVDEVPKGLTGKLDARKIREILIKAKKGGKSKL
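Purified P. pyralis luciferase (10nM final) with 10uM D-luciferin and 10uM ATP (Km levels) in 50mM Tris acetate pH 7.5, 10mM Mg acetate, 0.01% Tween-20, 0.05% BSA; qHTS 6-point titration, ~60 µM downward; luminescence read.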
ELG1 genotox = genotoxicity induction in ELG1-luciferase HEK293T cells. AID 504466. HEK293T ELG1-luciferase reporter, luminescence, 16 h. actives 1.3% (n = 330,000). Potency, µM (series often up to 46 µM), for the others: at the top dose activity change, positive = activation, most hits filed as activators; also: % of control where 0% means no effect; nearly all actives have a fitted effect of over 60% in size
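16 hr compound incubation (37 °C, 5% CO2) of HEK293T cells carrying luciferase-tagged ELG1; luciferase then measured by ONE-Glo luminescence after 30 min at RT.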
NPC1 promoter act = NPC1 promoter activation. Huh7 NPC1 promoter luciferase reporter, 24 h. Potency, µM (doses to about 9.22 µM), inactives show at the top dose activation, usual class: activators. actives 2.4% (n = 320,000). AID 485313; also: % of control where 0% means no effect; nearly all actives have a fitted effect of over 60% in size
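Huh7 reporter cells (NPC1 promoter driving luciferase) are dosed with compound for 24 h at 37 °C, 5% CO2; luciferase detection reagent is then added and luminescence measured after 10 min at ambient temperature.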
An asterisk follows results filed as active; ? = inconclusive; . = no result given; [ ] = another dose, or the depositor's remark. Calls follow the shape of the dose curve; as a rule, active = well fitted curve in the direction sought with a large enough effect; inconclusive = small, poorly fitted or top-dose-only effect, or another doubt; inactive = no such curve, though single readings can be large; an effect the other way counts as inactive or inconclusive. Potency is read from the fitted curve at half-maximal effect.

SMILES | Rab9 promoter act | SMN2 splice up | FLuc modulator | ELG1 genotox | NPC1 promoter act
COC(=O)COc1ccc(NC(=O)c2ccco2)cc1 | 3% | . | 24µM* | 3% | -1%
Cc1ccc2cc(CCNC(=O)c3ccco3)c(=O)[nH]c2c1C | 1.4µM* | 7.1µM* | 4.3µM* | ? | 3.5µM*
CN(C)C(=O)c1cn(-c2ccccc2)nc1-c1cc2ccccc2o1 | -4% | -9% | 24µM* | -1% | -1%
C=Cc1ccc(Cn2c(=O)n(C)c(=O)c3sccc32)cc1 | -15% | . | -17% | ? | -11%
Cc1oc2cc3oc(=O)c(CC(=O)N4CCCCC4)c(C)c3cc2c1C | . | 2% | -9% | . | .
N/C(=N\OC(=O)c1ccc(Cl)cc1)c1ccn[nH]1 | 1.6µM* | . | 3µM* | 2.6µM* | 1.3µM*
Cc1ccc(NC(=O)C(=O)c2ccc(C)cc2)cc1 | 2.8µM* | . | 1.9µM* | 4.6µM* | 0.63µM*
O=C(CCCc1ccccc1)c1ccccc1 | 1.4µM* | . | 0.76µM* | ? | 1.6µM*
COC(=O)C1=C(C)N(Cc2ccccc2)C(=NCc2ccco2)N[C@H]1c1ccc(Br)cc1 | . | . | 7% | . | .
O=C(COC(=O)/C=C/c1ccco1)Nc1cc(S(=O)(=O)N2CCOCC2)ccc1Cl | . | . | . | 0% | .
O=C(N/N=C/c1cc(Br)cs1)c1ccccc1[N+](=O)[O-] | -16% | -8% | 1% | -5% | -9%
O=C(Nc1ccccc1Cl)Nc1ccccc1Cl | 17% | . | ? | 8% | 15%
COc1cccc(NC(=O)c2cnc(SCC(=O)N3CCCc4ccccc43)n(C)c2=O)c1 | . | . | -14% | . | .
c1ccc(CCN2CCN(c3ncnc4c3cnn4-c3ccccc3)CC2)cc1 | 3% | -4% | -11% | -7% | -2%
O=C(NCc1ccc(F)cc1)c1cccc(S(=O)(=O)N2CCOCC2)c1 | -1% | . | -1% | 2% | 2%
O=C(Nc1cccc([N+](=O)[O-])c1)Nc1ccc2c(c1)CCC2 | ? | . | ? | -1% | ?
COc1ccc(OCC(=O)N/N=C2/C=C(C)CC2)cc1 | -12% | 3% | -6% | -1% | 0%
Cc1cccn2c(=O)c(C=O)c(NCc3ccccc3)nc12 | -2% | . | -3% | 4% | 1%
Cc1ccc2nc3sc(C(=O)Nc4c(C)[nH]c(=O)[nH]c4=O)c(N)c3cc2c1 | 1% | -5% | ? | 10% | 8%
O=C(CSc1cn(CCNC(=O)c2ccccc2F)c2ccccc12)Nc1ccc2c(c1)OCCO2 | . | -16% | 13µM* | . | .
O=C(Nc1cccnc1)c1coc(=O)c2ccccc12 | -1% | -4% | 1% | 1% | -10%
Cc1cccc(NC(=O)c2c(C)nn(-c3ccccc3)c2Cl)c1 | ? | 19% | 13µM* | 11% | ?
CC(C)c1ccc(OC(=O)c2cc(-c3ccc(Cl)cc3)on2)cc1 | . | . | -5% | . | .
COc1ccc(-c2cc(CNS(=O)(=O)c3ccc(F)cc3)on2)cc1 | -7% | -54% | ? | -9% | -1%
COc1ccc(Cc2nc(-c3ccncc3)no2)cc1 | -14% | . | ? | 8% | 2%
SMILES | Rab9 promoter act | SMN2 splice up | FLuc modulator | ELG1 genotox | NPC1 promoter act
COc1ccc(NC(=O)c2cc(-c3ccccc3OC)on2)cc1 | 0% | ? | 9.5µM* | ? | -3%
O=c1[nH]c(-c2ccc(O)cc2)nc2scc(-c3cccs3)c12 | 2µM* | . | 11µM* | ? | 2.8µM*
O=C(Nc1ccc(F)c(Cl)c1)c1ccc2c(c1)OCO2 | 1.3µM* | . | 4.8µM* | ? | 1.8µM*
O=C1c2ccccc2C(=O)N1CCSC(=S)N1CCOCC1 | ? | ? | 12µM* | ? | ?
COc1ccc(-c2csc(NC(=O)CN3C(=O)C4CCCCC4C3=O)n2)c(OC)c1 (centres undefined) | -5% | . | ? | 0% | 5%
O=C(Nc1ccc(OC(F)(F)F)cc1)NC1COc2ccccc2C1 (centres undefined) | . | . | -4% | . | .
COc1ccc(C(=O)CN2C(=O)N(c3ccc(C(C)=O)cc3)S(=O)(=O)c3ccccc32)cc1 | . | . | -6% | . | .
O=C(CCCc1ccccn1)c1ccccc1 | . | 2.8µM* | . | . | .
COc1cc(NS(=O)(=O)c2ccc(NC(=S)NC(=O)COc3ccccc3OC)cc2)nc(OC)n1 | -3% | . | ? | -1% | -5%
CC(=O)Nc1nnc(SCc2cc(=O)c3cccc(C)c3[nH]2)s1 | . | . | 7% | . | .
CC1CC(=O)N(CC(=O)Nc2ccccc2F)c2ccccc2S1(=O)=O (centres undefined) | -3% | . | -1% | 0% | 0%
CCc1cccc(NC(=O)c2cnn(-c3ccccc3)c2C)c1 | 2.2µM* | . | 2.1µM* | 1.8µM* | 0.89µM*
Cc1ccccc1Nc1c(-c2ccc(N3CCOCC3)cc2)nc2ccccn12 | . | 11µM* | 0.24µM* | . | .
CCOC(=O)C1CCN(C(=O)/C=C/c2ccc3c(c2)OCO3)CC1 | 0.79µM* | . | 15µM* | ? | 0.45µM*
O=Cc1ccc(OCc2ccc3ccccc3c2)cc1 | ? | . | 5.4µM* | ? | 15%
COC(=O)CSc1nc2[nH]ncc2c(=O)[nH]1 | -3% | 15% | 2% | -1% | -2%
COc1ccc(-c2coc3cc(OC4OC(CO)C(O)C(O)C4O)cc(O)c3c2=O)cc1 (centres undefined) | 2.8µM* | . | ? | ? | 2.8µM*
c1ccc(CNc2ncnc3nc[nH]c23)cc1 | 2% | -3% | -2% | -5% | 1%
O=C(/C=C/c1ccccc1Cl)c1ccc(O)cc1 | 1%[1.84 µM] | . | 9.5µM* | 13% | -4%
CCOc1ncccc1C(=O)N(CC)CC(=O)NCc1ccc(Cl)cc1 | -4% | . | 0% | -3% | -1%
S=C(Nc1ccccc1)Nc1ccc2cn[nH]c2c1 | ? | . | ? | -8% | 21%
CCOc1ccc(NC(=O)CCC(=O)NNC(=O)COc2ccc(C)cc2Br)cc1 | ? | . | 2.1µM* | ? | ?
O=C(N/N=C/c1ccc(O)cc1)c1cccc(N/N=C/c2ccc(O)cc2)c1 | 0.89µM* | . | 2.1µM* | ? | 0.56µM*
CC(C)NC(=O)C1CCN(C(=O)N2CCOc3ccc(Cl)cc32)CC1 | . | . | -7% | . | .
O=c1[nH][nH]c2c(N=Cc3ccccc3O)ccc(F)c12 | -8% | . | 19µM* | -6% | 0%

Source: PubChem (National Center for Advancing Translational Sciences (NCATS))
